Source: PubChem BioAssay (NCATS)
Several values for one entry are separate records, joined by “and”; a condition that tells them apart may be missing. Identical values can stand only once. Inconclusive results are not listed. Values without a mark were called inactive. The call rests on the fitted dose curve; in most records, active means well fitted inhibition curve with a large enough effect in the signal ratio, with a control signal flat (not every such curve was filed as active); inconclusive means small, poorly fitted or top-dose-only effect, or effect the other way, or a change in a side signal; inactive means no such curve, though single readings can be large or run the other way; the % refers to the signal ratio.

These compounds were tested against Retinoic acid receptor RXR-alpha (Homo sapiens) (UniProt P19793) (assay: qHTS assay for small molecule antagonists of retinoid X receptor alpha signaling (AID 588546)). Settings: HEK293T RXRa-UAS-bla, beta-lactamase ratio, antagonist mode.
From the text: NIH Chemical Genomics Center [NCGC] U.S. Environmental Protection Agency [EPA] National Institutes of Environmental Health Sciences [NIEHS] National Toxicology Program [NTP] NCGC Assay Overview The Retinoid X receptor (RXR), a nuclear hormone receptor is expressed in liver, spleen, placenta, epidermis, central nervous system. These receptors are able to form homo and heterodimers with other nuclear receptors and due to this heterodimerizing ability, RXR functions as master regulators producing diverse physiological effects. Three subtypes of RXR exist; alpha, beta and gamma. Retinoid X receptor alpha (RXR-alpha) has potential roles in metabolic signaling pathways, skin alopecia, dermal cysts, cardiac development, insulin sensitization etc. Therefore screening environmental chemicals on RXR-alpha signaling can be used for the studies focused on such therapeutic applications.
NCGC Assay Protocol Summary Using a beta-lactamase reporter-gene under control of Retinoid X receptor--alpha (RXR-alpha) response element, a cell-based assay [GeneBLAzer (RXR-alpha -UAS-bla assay developed by Invitrogen] was used to measure RXR-alpha ligands signaling. GeneBLAzer RXR-alpha -UAS-bla HEK293T cells were used with assay medium containing 2% charcoal-stripped FBS. The assay was performed in clear bottom black Greiner 1536-well plates. Library compounds were measured for their ability to inhibit the reporter gene activity. Compounds were screened in a titration series in 1536-well format. The fluorescence intensity (405 nm excitation, 460/530 nm emission) was measured using an EnVision plate reader. Data was normalized relative to 9-cis-retinoic acid control (500 nM, 100%), and DMSO only wells (basal, 0%). Concentration-response titration points for each compound were fitted to the Hill equation yielding concentrations of half-maximal inhibition (IC50) and maximal response (efficacy) values. qHTS protocol for RXR-alpha beta-lactamase assay in antagonist mode [Step] [Parameter] [Value] [Description] 1. Reagent; 5 uL; 2500 cells/well 2. Incubation; 37 C for 4 hrs 3. Compounds; 23 nL; 0.59 nM to 92 uM 4. Controls (DMSO); 23 nL 5. Agonist (Stimulator); 1uL; 9-cis-retinoic acid at 500 nM and 100 nM final concentrations 6. Incubation; 37 C for 18 hrs 7. Detection reagent; 1 uL of CCF4-dye 8. Incubation; RT for 2 hrs 9. Detection; Fluorescence; Envision plate reader
On the % scale 0 is the no-effect control and ±100 the full control effect.

Retinoic acid receptor RXR-alpha (Homo sapiens), sequence (P19793 whole entry, looked up): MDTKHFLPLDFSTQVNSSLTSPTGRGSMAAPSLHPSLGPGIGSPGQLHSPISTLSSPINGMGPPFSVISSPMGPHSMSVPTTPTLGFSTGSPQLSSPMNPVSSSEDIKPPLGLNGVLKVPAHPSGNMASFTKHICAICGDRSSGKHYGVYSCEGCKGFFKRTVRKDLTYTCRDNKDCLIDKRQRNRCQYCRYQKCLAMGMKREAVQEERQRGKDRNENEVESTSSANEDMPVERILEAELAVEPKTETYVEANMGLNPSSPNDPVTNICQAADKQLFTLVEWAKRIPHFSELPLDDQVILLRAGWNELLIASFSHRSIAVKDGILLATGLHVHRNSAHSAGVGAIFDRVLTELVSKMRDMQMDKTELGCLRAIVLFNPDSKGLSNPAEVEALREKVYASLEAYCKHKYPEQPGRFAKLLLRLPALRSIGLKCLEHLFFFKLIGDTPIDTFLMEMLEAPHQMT

Structure (SMILES)	max response
COC(=O)c1ccc(C)cc1	25.4% and -1.75%
C=Cc1ccccc1Cl	-6.96%
CC12CCC(CC1=O)C2(C)C (stereo not given)	4.29% and -7.42%
CC1=C2[C@H](/C=C(\C)C(=O)O)CC[C@@H](C)[C@H]2CC1	-25.2%
CCCCCCCCO	1.87% and 1.57% and -7.12%
CCC(O)OC(O)CC (stereo not given)	-3.68% and -1.43%
Nc1ccc(Cl)cc1Cl	-0.389% and -0.876%
Cc1ccc([N+](=O)[O-])cc1N	-2.87% and -11.4%
O=C1c2ccccc2C(=O)C1c1ccc2ccccc2n1	-20%
COc1cc(/C=C/c2ccccc2)oc(=O)c1	-7.15%
Cc1cccc([N+](=O)[O-])c1C	-8.9% and -18.4%
CCCCCCCCCCCC(=O)O	-14.3% and -10.1%
Nc1ccc(S(=O)(=O)O)cc1	-17.1%
COCC(=O)O	8.65% and -6.69%
CC(=O)OC/C=C(\C)CCC=C(C)C	5.08% and 4.69%
CN(C)CCCCCCN(C)C	23.1%
C1OCOCO1	38.1%
CC1(C)CC(N=C=O)CC(C)(CN=C=O)C1 (stereo not given)	12.5% and -8%
S=C1NC=NC2N=CNC12 (stereo not given)	-10.4%
C=CC(=C)CCC=C(C)C	7.13%

Structure (SMILES)	max response
O=S(=O)(O)c1ccccc1	-0.701%
ClCCCl	-2.31% and -1.04% and -10.6%
Cc1ccc(N)c([N+](=O)[O-])c1	-0.0872% and -10.2%
c1ccc2scnc2c1	-2.82%
C=CC(C)(CCC=C(C)C)OC(C)=O (stereo not given)	-7.97%
COC(=O)c1ccc(C=O)cc1	21.2% and -1.21%
CCO	-6.86%
O=C(O)c1ccccc1	-3.53%
O=C(O)c1ccccc1C(c1ccc(O)cc1)c1ccc(O)cc1	6.9% and 9.98%
CN(C)C=O	8.45% and -9.56%
CCCCCCCCCCCCCCC1CO1 (stereo not given)	5.21% and -18.5%
CCCCCCCCCCCCCC(=O)O	-6.83% and -2.87%
COC(=O)CCCCC(=O)OC	-2.55% and -9.27% and -5.71%
C/C=C\c1ccc(OC)cc1	3.92%
CCCCOCCO	8.5% and -5.75% and -0.568%
CCCCCCCCOC(=O)c1cc(O)c(O)c(O)c1	-18.9%
O[C@@H]([C@H](O)[C@@H](O)CBr)[C@@H](O)CBr	12.2%
Cc1ccccc1C	24.2% and -2.36%
C=CCc1ccc(OC)c(OC)c1	9.84% and -24.7%
CC1(C)S[C@@H]2[C@H](NC(=O)COc3ccccc3)C(=O)N2[C@H]1C(=O)O	2.91%
